# Test results as given in PubChem BioAssay (Tox21).
# Results filed as inconclusive are left out. Calls of active or inactive are those of the source. Calls follow the shape of the dose curve; as a rule, active = well fitted curve in the direction sought with a large enough effect in the signal ratio in the repeat runs (not every such curve was filed as active); inconclusive = weak or mixed curves, or a change in a side signal; inactive = no such curve, though single readings can be large or run the other way; the % refers to the signal ratio.
# Test: qHTS assay to identify small molecule agonists of the NFkB signaling pathway (AID 1159509)
# Details: NFkB-bla ME-180 cells, beta-lactamase FRET ratio, 5 h; series mostly up to 61 µM
# Text: National Center for Advancing Translational Sciences [NCATS]
# NIH Chemical Genomics Center [NCGC]
# U.S. Environmental Protection Agency [EPA]
# National Institutes of Environmental Health Sciences [NIEHS]
# National Toxicology Program [NTP]
# U.S. Food and Drug Administration [FDA]
# Transcription factors and their stimulated target gene expression play pivotal roles across many cellular processes including responses to environmental stimuli. Proper regulation of associated pathways is critical to maintain cell health and function. Constitutive activation of transcription factor pathways has been implicated in tumors as it may block cellular functions such as apoptosis and lead to invasion and metastasis. One important transcription factor that stimulates gene expression in response to cytokines, UV radiation, and other stimuli is nuclear factor-kappa B (NFkB). To measure activation of the NFkB pathway, the CellSensor NFkB-bla ME-180 cell line (Life Technologies, Carlsbad, CA) that stably expresses beta-lactamase reporter gene under the regulation of a NF-kB response element was used. This assay allows measurement of the NFkB pathway activity induced by compounds in a ME-180 cell line. This system quantitates NF-kB activity using a FRET-based assay system where beta-lactamase expression disrupts FRET, allowing for fluorescent measurement of activity. This cell line has been used to screen the Tox21 10K compound library and to identify compounds that induce the NFkB pathway activity.
# Tox21 Assay Protocol Summary:
# NFkB-bla ME-180 cells were dispensed at 2,000 cells/6 uL of assay medium per well into black wall/clear-bottom 1536-well plates using a Multidrop Combi (ThermoFisher Scientific, Waltham, MA) dispenser. After the assay plates were incubated at 37 C and 5% CO2 for an overnight, 23 nL of compounds dissolved in DMSO, positive controls or DMSO only was transferred to the assay plate by a Pintool station (Kalypsys, San Diego, CA). The assay plates were incubated at 37 C and 5% CO2 for 5 hr. One uL of LiveBLAzer B/G FRET substrate (Life Technologies) was added using a Flying Reagent Dispenser (Aurora Discovery, San Diego, CA) and the plates were incubated at room temperature for 1.5 hr. Fluorescence intensity (405 nm excitation, 460 nm and 530 nm emissions) was measured using an Envision plate reader (PerkinElmer, Shelton, CT).
row,SMILES,outcome
1,Cc1ccc(S(N)(=O)=O)cc1,inactive
2,CC(C)(N)CO,inactive
3,CC(=O)CC(=O)Nc1ccccc1C,inactive
4,Cc1cccc(O)c1,inactive
5,c1c[nH]cn1,inactive
6,CCCCCC/C(C=O)=C\c1ccccc1,inactive
7,C[C@H]1C[C@@H]2[C@H]([C@@H](O)C[C@@]3(C)[C@H]2CC[C@]3(O)C(=O)CO)[C@@]2(C)C=CC(=O)C=C12,inactive
8,COc1ccc(Nc2ccccc2)c(C)c1,inactive
9,c1ccc2c(c1)ccc1ccccc12,inactive
10,CCc1cccc(C)c1N,inactive
11,O=P(OC(CCl)CCl)(OC(CCl)CCl)OC(CCl)CCl,inactive
12,OCC(CO)(CBr)CBr,inactive
13,OC[C@H]1O[C@@](CO)(O[C@H]2O[C@H](CO)[C@@H](O)[C@H](O)[C@H]2O)[C@@H](O)[C@@H]1O,inactive
14,CCN(CC)c1ccc(C(=O)c2ccccc2C(=O)O)c(O)c1,inactive
15,CN(C)CCCN,inactive
16,CC(=O)OCC(=O)[C@@]12N=C(C)O[C@@H]1C[C@H]1[C@@H]3CCC4=CC(=O)C=C[C@]4(C)[C@H]3[C@@H](O)C[C@@]12C,inactive
17,CC(=O)CC(=O)Nc1ccccc1,inactive
18,CCC(O)OC(O)CC (stereo not given),inactive
19,N[C@@H](Cc1cc(I)c(Oc2cc(I)c(O)c(I)c2)c(I)c1)C(=O)O,inactive
20,CCCCCCCCCCCCCCO,inactive

row,SMILES,outcome
1,O=C(O)[C@H](O)[C@@H](O)[C@H](O)[C@H](O)CO,inactive
2,O=c1[nH]c(=O)n([C@H]2CCCO2)cc1F,inactive
3,CCCCCC(N)=O,inactive
4,c1ccc(OCCOc2ccccc2)cc1,inactive
5,CC1=C(C)S(=O)(=O)CCS1(=O)=O,inactive
6,Cc1cc(C)c(C)cc1C,inactive
7,CC1=CC(=O)NS(=O)(=O)O1,inactive
8,O=C(O)c1ccc2c(c1)C(=O)OC2=O,inactive
9,Cc1ccc2oc(=O)ccc2c1,inactive
10,O=[N+]([O-])c1ccc(/C=C/c2ccc([N+](=O)[O-])cc2S(=O)(=O)O)c(S(=O)(=O)O)c1,inactive
11,CCCCCCCCCCCCCCCO,inactive
12,Fc1ccc(Br)cc1,inactive
13,Oc1cccc2ccccc12,inactive
14,C=C(C)C(=O)O[C@H]1C[C@@H]2CC[C@@]1(C)C2(C)C,inactive
15,Cc1cnc(C(=O)NCCc2ccc(S(=O)(=O)NC(=O)NC3CCCCC3)cc2)cn1,inactive
16,COc1ccc2cc([C@H](C)C(=O)O)ccc2c1,inactive
17,C#CCN(C)Cc1ccccc1,inactive
18,CC(C)CC(=O)CC(C)C,inactive
19,CCCCC(CC)COC(=O)CS (stereo not given),inactive
20,c1ccc2scnc2c1,inactive
